Integrin act MD: activates integrin-mediated alleviation for muscular dystrophy | AID 624291 | alpha7betagal myoblasts, beta-gal FDG fluorescence, 48 h | Potency, µM (doses to about 38.3 µM), for the others: at the highest dose activation, actives largely listed as activators | 0.064% of 350,000 active;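 further: potency means the concentration at half of the fitted maximal effect; 100% = response of the positive control SU9516; nearly all actives have a fitted effect of over 60% in size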
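Alpha7betagal+/- myoblasts (passage 13) were plated 16-24 hr, then exposed to compounds (1:260 dilution of DMSO stock) for 48 hours at 37C. After MPER lysis, β-galactosidase reporter activity was read as FDG fluorescence (ex 480/em 540) after 30 minutes.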
IL1B secr inh: blocks inflammasome-driven IL-1 beta release. THP-1 LPS/ATP IL-1B secretion, AlphaLISA, 16 h; stronger effect = lower value. AID 743279. activity change, % at 57.5 µM. 4.7% of 360,000 active; in the data active means activity change below about -50%; inconclusive means mostly about -30% to -49%; further: on the % scale 0 is the no-effect control and ±100 the full control effect
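Secreted IL-1B measured by AlphaLISA bead assay after 16 h compound exposure of THP-1 cells; compounds (final up to 57.5 uM) added 1 h before LPS (250 ng/mL) and ATP (1.25 mM) stimulation; lower signal means less secretion.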
D3 antag: D3 dopamine receptor (human) antagonism | P35462 | D3R cells, DiscoveRx beta-arrestin luminescence, antagonist mode; stronger effect = lower value | max response, negative = inhibition, % | 2.5% of 360,000 active; in the data active means max response below about -50%; inconclusive means no clear call, values can overlap the other calls; further: on the % scale 0 is the no-effect control and ±100 the full control effect
Target sequence (P35462 whole entry, looked up): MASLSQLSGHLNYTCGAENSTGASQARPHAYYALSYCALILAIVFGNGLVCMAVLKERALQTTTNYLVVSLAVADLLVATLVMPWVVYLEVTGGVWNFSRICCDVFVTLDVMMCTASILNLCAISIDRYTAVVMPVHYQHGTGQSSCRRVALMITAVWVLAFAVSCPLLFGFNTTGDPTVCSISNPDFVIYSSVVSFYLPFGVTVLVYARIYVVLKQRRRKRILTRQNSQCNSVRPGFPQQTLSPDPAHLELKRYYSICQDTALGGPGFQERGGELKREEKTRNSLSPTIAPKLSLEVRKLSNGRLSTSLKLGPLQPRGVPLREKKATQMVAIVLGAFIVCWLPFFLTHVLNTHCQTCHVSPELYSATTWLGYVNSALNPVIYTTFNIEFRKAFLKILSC
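Cells plated overnight at 1500 cells/well, then exposed to library compounds with dopamine controls for 90 minutes at 37 degrees C. DiscoveRx reagent added for 30–60 minutes at room temperature; luminescence read, quantitative HTS format.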
D3 ag: activates the human D3 dopamine receptor; 0.58% of 410,000 active; max activation, %; P35462; D3R DiscoveRx beta-arrestin cells, luminescence, 90 min; in the data active means max activation above about 30%; further: 0% is about no effect
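Agonist mode: compounds and dopamine controls were applied to plated cells for 90 min at 37 degrees C after an overnight attachment at 1500 cells/well. Luminescent read-out followed 30 - 60 minutes at room temperature with DiscoveRx detection reagent.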
ATXN viability: cell viability loss in ATXN counter-screen; S2 cells (HEK-293 line with an ATXN2-luciferase reporter) viability, CellTiter-Fluor protease fluorescence, 24 h; Potency, µM (doses to about 56.7 µM), usual class: cytotoxic; 0.49% of 400,000 active; further: potency means the concentration at half of the fitted maximal effect; nearly all actives have a fitted effect of over 40% in size
ATXN2 expr inh: reduces ATXN2 reporter expression in HEK-293 cells; HEK-293 ATXN2-luciferase reporter, luminescence, 24 h; Potency, µM (titrated, usually from 57 µM), for the others: top-dose activity change, negative = inhibition, actives largely listed as inhibitors; 0.72% of 360,000 active; AID 1745845; further: potency means the concentration at half of the fitted maximal effect; on the % scale 0 is the no-effect control and ±100 the full control effect; nearly all actives have a fitted effect of over 55% in size
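qHTS (up to 57 uM final) was run with 24 h compound exposure of reporter cells at 37 °C. Each well was multiplexed: SteadyGlo luminescence measured ATXN2-luciferase expression after a fluorogenic Gly-Phe-AFC viability readout (25 uM final).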
An asterisk follows results filed as active. Only some compounds are listed: those with a hit (about 7% of all), similar ones and a draw of the others. Unless noted, the call rests on the fitted dose curve; in most records, active means well fitted curve in the direction sought with a large enough effect; inconclusive means small, poorly fitted or top-dose-only effect, or another doubt; inactive means no such curve, though single readings can be large; an effect the other way counts as inactive or inconclusive.

COc1ccc(-c2nc(CSc3nncn4c3cc3occc34)c(C)o2)cc1 was read as D3 ag -15.
Cc1cc(Cl)c2oc(C(=O)N3CCN(c4ccncc4)CC3)c(C)c2c1 was read as Integrin act MD -47%, IL1B secr inh -88*, D3 antag 4, D3 ag -6, ATXN viability inconclusive and ATXN2 expr inh inconclusive.
CC(=O)N1CCOc2cc(S(=O)(=O)N(C)Cc3ccccc3)c(Cl)cc21 was read as D3 ag -11, ATXN viability inactive and ATXN2 expr inh -3%.
`CCOc1ccccc1N(C)C(=O)c1cc2c(=O)n(CC)c3ccccc3c2s1` gave Integrin act MD -31%, IL1B secr inh -68*, D3 antag -11 and D3 ag -3.
`O=C(Nc1ccccc1)c1nccn1Cc1ccc(F)cc1` gave Integrin act MD 10%, IL1B secr inh -20, D3 antag -6, D3 ag -1 and ATXN viability inactive.
Screening CN(C)c1cccc(C(=O)OCC(=O)N(Cc2ccccc2)C2CCS(=O)(=O)C2)c1 (stereo not drawn) returned Integrin act MD -17%, IL1B secr inh 36, D3 antag 0, D3 ag 4, ATXN viability inactive and ATXN2 expr inh -8%.
`O=C(O)c1ccc(COc2ccccc2Cl)cc1` gave Integrin act MD 4%, IL1B secr inh -6, D3 antag 16, D3 ag 1, ATXN viability inactive and ATXN2 expr inh 8%.
For Cc1cc(C(=O)CCl)c(C)n1-c1cccc([N+](=O)[O-])c1 the results were Integrin act MD 0%, IL1B secr inh -100*, D3 antag inconclusive, D3 ag -8, ATXN viability 25µM* and ATXN2 expr inh inconclusive.
For Cc1c(C(=O)N2CCOCC2)c(S(=O)(=O)Nc2ccccc2)c(C)n1C the results were Integrin act MD -15%, IL1B secr inh -9, D3 antag 0, D3 ag -5 and ATXN viability inactive.
COc1cccc(CNCc2ccc(C(=O)O)cc2)c1OC was read as Integrin act MD -2%, IL1B secr inh 19, D3 antag 4, D3 ag -3, ATXN viability inactive and ATXN2 expr inh 4%.
Screening O=C(CN1C(=O)NC2(CCCC2)C1=O)Nc1ccc(F)cc1 returned Integrin act MD 12%, IL1B secr inh 17, D3 antag 16, D3 ag 10, ATXN viability inactive and ATXN2 expr inh 2%.
For N#CC1=C(Nc2ccccc2)SC=C(c2ccc(Cl)c(Cl)c2)N=C1N1CCOCC1 the results were Integrin act MD 9%, IL1B secr inh -80*, D3 antag -10, D3 ag -1, ATXN viability inactive and ATXN2 expr inh -9%.
CCCNC(=O)Nc1nc2ccccc2s1 was read as Integrin act MD 20%, IL1B secr inh -17, D3 antag -1, D3 ag 1, ATXN viability inactive and ATXN2 expr inh 43%.
`CN(CCOc1ccccc1)CCOc1ccccc1` gave Integrin act MD -14%, IL1B secr inh 5, D3 antag -87*, D3 ag -14, ATXN viability inactive and ATXN2 expr inh -2%.
`CCOC(=O)c1ccc(Nc2nnc(C(C)(C)C)c(=O)[nH]2)cc1` gave Integrin act MD -69%, IL1B secr inh -91*, D3 antag -17, D3 ag -5, ATXN viability inconclusive and ATXN2 expr inh 6%.
For Cc1ccc(S(=O)(=O)N2CCOCC2)cc1C(=O)OCc1nnc(-c2ccccc2)o1 the results were Integrin act MD 0%, IL1B secr inh 30, D3 antag 0, D3 ag 16, ATXN viability inactive and ATXN2 expr inh -2%.

Compound activity (PubChem)
